Measurements as given in ChEMBL document CHEMBL3988442, “University of Dundee, Small-Polar-MMV Screening Library” (2021).
Among all 48,000 compounds or so, about 13,000 (27%) showed an effect of 50% or more. This is one part of the list.

What follows are compounds tested on Wolbachia pipientis (assay: Anti-Wolbachia Cell-Based Screen). Details: 5 µM.
Format: functional
Design: scale not given: in the data most compounds retested in dose-response had high values

Row | Structure (SMILES) | Percent Effect [%]
1 | Cn1cc(Cl)cc1C(=O)N1CCN(Cc2ccsc2)CC1 | -5.701
2 | CC1CN(CC(=O)NC(=O)NCc2cccs2)CCN1CC(F)(F)F (stereo unspecified) | 103.7
3 | Cc1noc(NC(=O)c2ccc(Br)s2)n1 | 1.553
4 | CS(=O)(=O)N1CCN(C(=O)CCC2CCCO2)CC1 (stereo unspecified) | 1.133
5 | COc1ccccc1-c1nnc([C@H]2CCN(C(C)=O)C2)o1 | 4.286
6 | O=C(CC1CC1)N1CCCC2(CCC(=O)N2CC2CC2)CC1 (stereo unspecified) | 113.9
7 | Cc1nn(C)c(N(C)C)c1CNCc1cccc(Cn2ccnc2)c1 | 81.6
8 | CC(=O)N[C@@H]1CN(Cc2nnc(-c3ccccc3)o2)C[C@H]1C(C)C | 0.5134
9 | O=C(O)C(F)(F)F.c1coc(CN2Cc3ccnn3CC(COCC3CC3)C2)c1 (stereo unspecified) | 5.412
10 | Cc1cc(-c2nn3c(C)nnc3s2)n[nH]1 | 0.3213
11 | N#Cc1ccc(Cl)cc1NCC1CC1 | 111.8
12 | COc1ccc2nnc(CCC(=O)Nc3nc4c(s3)CCC4)n2n1 | 122.5
13 | CNC(=O)C1(CCCc2ccccn2)CCN1Cc1coc(C)n1 (stereo unspecified) | 87.23
14 | Cc1nc(=O)c2ccccc2n1C1=CCN(CC(=O)NC(C)C)CC1 | 121.8
15 | COCCN(Cc1coc(-c2ccc(OC)cc2)n1)C1CC1 | 2.104
16 | CN(C)C(C(=O)NCCn1cccc1)c1cccc(F)c1 (stereo unspecified) | 1.101
17 | CC(=O)NCCCC(=O)N1CCC(Sc2cccc(C)c2)CC1 | 104.7
18 | COc1ccc(OCCNC(=O)c2ccc3c(=O)[nH][nH]c(=O)c3c2)cc1 | 4.909
19 | CCOc1ccc(CNC(C)c2ccc3[nH]c(=O)[nH]c3c2)cc1 (stereo unspecified) | 115.8
20 | CCCc1noc(CS(=O)(=O)CC(=O)NC(C)CCC)n1 (stereo unspecified) | 14.1
21 | OCC1CCCCN1CCn1ccnc1-c1ccc2c(c1)OCCO2 (stereo unspecified) | 3.348
22 | COc1nn(C)c2c1CCCN(C(=O)c1c[nH]cn1)C2 | -44.84

Row | Structure (SMILES) | Percent Effect [%]
23 | c1cncc(-c2c[nH]c([C@@H]3COCCN3Cc3ccncc3)n2)c1 | -1.952
24 | Cc1ccc2c(c1)CN(C(=O)C1CCCCC1)C(CN(C)C)CO2.Cl (stereo unspecified) | -7.003
25 | CN(Cc1nnc(C2CC2)o1)C(c1ccc(F)cc1)c1cccnc1 (stereo unspecified) | 14.1
26 | CCCN(C(=O)c1ocnc1C)C1CCCN(Cc2ccccc2)C1 (stereo unspecified) | -1.253
27 | O=C(Nc1cccnc1)N1CCC(n2ccc(C(F)(F)F)n2)CC1 | -10.86
28 | CN(C)C1(CNC(=O)C2CCCN2Cc2ccc(F)cc2)CCOCC1 (stereo unspecified) | -14.73
29 | Cc1nnc2n1CCN(C(=O)c1cnc3c(cnn3CC(C)C)c1)C2 | -2.285
30 | CN(C)C(CNCc1nc(-c2ccsc2)no1)c1ccco1 (stereo unspecified) | 15.02
31 | Cc1noc([C@H]2C[C@H]3OCC[C@H]3N(Cc3scnc3C)C2)n1.O=C(O)C(F)(F)F.O=C(O)C(F)(F)F | -0.107
32 | COc1ccc(F)c(F)c1CN1CCN(CC(C)C)C(=O)C1C (stereo unspecified) | 1.65
33 | O=C(CS(=O)(=O)c1cccc[n+]1[O-])NC1CCCc2ccccc21 (stereo unspecified) | 4.468
34 | Cc1nnc([C@@H]2C[C@H]3CN(C(=O)c4c(C)noc4C)C[C@H]3O2)[nH]1.O=C(O)C(F)(F)F | -14.34
35 | CCN(CC(=O)NC(C)(C)C)Cc1cccc2c1OCCO2 | -0.7065
36 | Cc1nc(-c2ccc(C(=O)O)cc2)cc(C2CCCN(C(C)C)C2)n1 (stereo unspecified) | 96.58
37 | COCC(=O)NC1CC2(CCN(CCO)CC2)c2ccccc21.O=C(O)C(F)(F)F (stereo unspecified) | 86.71
38 | CC(=O)c1cc(CC(=O)NCc2cccc(F)c2F)cs1 | -6.344
39 | COc1c(C)cnc(CNC(=O)CCc2nc3ccccc3[nH]2)c1C | 4.531
40 | COc1cccc2cc(CNCc3ccnc(N4CCOCC4)c3)oc12 | -10.04
41 | Cc1ccc(NC(=O)c2nc3c(s2)CCCN3C(=O)C2CC2)cn1.O=C(O)C(F)(F)F | 7.338
42 | Cc1ccc2[nH]nc(C(=O)NCC3CCN(Cc4c[nH]cn4)C3)c2c1 (stereo unspecified) | -10.2
43 | CCN(C)S(=O)(=O)c1c(F)cc(NC(C)=O)cc1F | 15.35
44 | CC(Cn1cccn1)NCc1nc(-c2cccc(Cl)c2)no1 (stereo unspecified) | -1.118

Row | Structure (SMILES) | Percent Effect [%]
45 | CS(=O)(=O)CCCN1CCOC2(CCc3ccccc32)C1 (stereo unspecified) | -1.468
46 | COc1ncccc1CNC1CCc2c(ccc(=O)n2CC2CC2)C1.O=C(O)C(F)(F)F.O=C(O)C(F)(F)F (stereo unspecified) | 98.83
47 | O=C(NCCc1cccnc1)NCCc1cccs1 | -0.2291
48 | COCCn1cnnc1CCn1ccnc1-c1ccccc1Cl | -5.954
49 | CCc1cnc(CN(C)C2CCN(c3sccc3C#N)C2=O)s1 (stereo unspecified) | 1.692
50 | Cc1cn([C@@H]2CC3(CCNCC3)OC[C@@]2(C)O)c(=O)[nH]c1=O | 120.3
51 | O=C(NCCNc1ncccn1)C1CC(=O)N(CC(F)(F)F)C1 (stereo unspecified) | 1.939
52 | CCOc1ccc(C(=O)NS(=O)(=O)c2cncc(Br)c2)cc1OC | -12.86
53 | N#Cc1ccc(N2CCCC3(CCN(c4cncnc4)C3=O)C2)nc1.O=C(O)C(F)(F)F (stereo unspecified) | 104
54 | Cc1cc(CN2CC[C@H]3OCC[C@@]3(C(=O)NCc3ccco3)C2)no1.O=C(O)C(F)(F)F | -7.292
55 | NC(=O)NC(=O)Cn1ccc2sccc2c1=O | -7.139
56 | O=C(c1cnn2c1OCCC2)N1CCN(C(=O)C2CCCO2)CC1 (stereo unspecified) | 101.5
57 | Cc1cnc2n(c1=O)C(CC(=O)NCc1cccs1)CS2 (stereo unspecified) | 81.1
58 | CC(Cn1cncn1)NCc1nncn1C1CCCCC1 (stereo unspecified) | -14
59 | Cc1cnn(CC2CCN(CC(O)COc3ccccc3)CC2)c1 (stereo unspecified) | 7.728
60 | Cc1ccc(-c2cc(C(=O)NCCC3=CCCCC3)[nH]n2)o1 | 9.696
61 | CCOC(=O)CN1CCC2(CCCN(CCOc3ccccc3)C2)C1 (stereo unspecified) | 101.8
62 | Cc1nnc(CN(C)C(=O)C(CC(C)C)N2CCCCC2=O)n1C (stereo unspecified) | -1.247
63 | c1cc(CNCc2ccnc(N3CCOCC3)c2)c2c(c1)OCCO2 | -3.552
64 | Cc1nc(CNCc2ccc(N3CCN(C)CC3)nc2)cs1 | -1.26
65 | CC(C)N1CCN(C)CC(Cc2cc(N(C)C)ncn2)C1 (stereo unspecified) | 93.36
66 | Cc1nc(CN2CCCC(N(C)Cc3nnsc3Cl)C2)no1 (stereo unspecified) | -2.376
